Laboratory results published in PubChem BioAssay (NCI).
About 79,000 compounds went through this panel and 15% of them were active in at least one assay; those are over-represented in the sample as a whole. Activity calls are given as the source filed them. Rule as the data show it: active = growth inhibition above about 70%; inactive = the rest.

Tests used:
[1] = NCI Yeast Anticancer Drug Screen. Data for the rad52 strain (AID 147);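 also: 0% = growth of vehicle-treated control cultures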; conditions: S. cerevisiae rad52 mutant growth inhibition, active compounds read high
In short: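 Here a repair-compromised yeast strain receives each compound; its growth is then quantified and normalised to vehicle-only controls.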

[2] = NCI Yeast Anticancer Drug Screen. Data for the wt1 strain (AID 149);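 also: 0% = growth of vehicle-treated wt1 cultures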; conditions: S. cerevisiae wt1 strain (SPY 50644) growth inhibition, active compounds read high
In short: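 Yeast wt1 strain exposed to compounds; growth inhibition measured relative to vehicle-treated controls.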

[3] = NCI Yeast Anticancer Drug Screen. Data for the rad50EPP+ strain (AID 151);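 also: 0% = growth of vehicle-treated control cultures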; conditions: S. cerevisiae rad50 mutant strain, active compounds read high
In short: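 Read-out is yeast growth inhibition relative to vehicle; cells used were the rad50EPP+ strain.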

[4] = NCI Yeast Anticancer Drug Screen. Data for the mgt1 strain (AID 153); conditions: S. cerevisiae mgt1 mutant growth inhibition, active compounds read high
In short: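 Measured: inhibition of mgt1 yeast growth by compound, normalized to vehicle-treated cultures.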

[5] = NCI Yeast Anticancer Drug Screen. Data for the rad50 strain (AID 155);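 also: 0% = growth of vehicle-only cultures of the same strain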; conditions: S. cerevisiae rad50 strain growth inhibition, active compounds read high
In short: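 Yeast carrying a defined DNA repair defect were exposed to test compounds, and growth was compared with vehicle-treated controls to give percent inhibition.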

[6] = NCI Yeast Anticancer Drug Screen. Data for the mec2-1 strain (AID 157); conditions: S. cerevisiae mec2-1 strain, active compounds read high
In short: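 Using mec2-1 yeast: add compound, measure growth, express inhibition versus vehicle-treated cultures.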

[7] = NCI Yeast Anticancer Drug Screen. Data for the rad14 strain (AID 159);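 also: 0% = growth of vehicle-treated control cultures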; conditions: S. cerevisiae rad14 strain growth inhibition, active compounds read high
In short: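 Yeast cells carrying a defined DNA-repair defect were exposed to compounds, and growth inhibition was calculated relative to vehicle-treated control cultures.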

[8] = NCI Yeast Anticancer Drug Screen. Data for the sgs1 mgt1 strain (AID 161);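 also: 0% = growth of cultures given vehicle only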; conditions: S. cerevisiae sgs1 mgt1 strain, active compounds read high
In short: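 This yeast growth screen uses a strain with defined DNA-repair lesions; compound-treated growth is compared with vehicle-treated growth.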

[9] = NCI Yeast Anticancer Drug Screen. Data for the CLN2oe strain (AID 163);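 also: 0% = growth of vehicle-only control cultures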; conditions: S. cerevisiae CLN2oe strain, active compounds read high
In short: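 Whole-cell yeast growth assay. A strain engineered for altered cell-cycle control received compound, and inhibition relative to vehicle-treated cultures was recorded.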

[10] = NCI Yeast Anticancer Drug Screen. Data for the cln2 rad14 strain (AID 165);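 also: 0% = growth equal to vehicle treated cultures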; conditions: S. cerevisiae cln2 rad14 strain, active compounds read high
In short: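 Yeast strain cln2 rad14, bearing defects in cell cycle control and DNA repair, serves as the test system; values reflect growth inhibition compared with vehicle.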

[11] = NCI Yeast Anticancer Drug Screen. Data for the bub3 strain (AID 167); conditions: S. cerevisiae bub3 mutant strain, active compounds read high
In short: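 Compounds were applied to a genetically altered yeast strain carrying a cell-cycle control defect. Growth inhibition was scored against vehicle-treated controls.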

[12] = NCI Yeast Anticancer Drug Screen. Data for the wt2 strain (AID 169);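 also: 0% = growth of vehicle-treated yeast cultures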; conditions: S. cerevisiae wt2 strain growth inhibition, active compounds read high
In short: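 Treated yeast vs. vehicle-treated yeast: growth inhibition determined.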

[13] = NCI Yeast Anticancer Drug Screen. Data for the mlh1 strain (AID 171);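 also: 0% = growth of vehicle-treated control cultures of the same strain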; conditions: S. cerevisiae mlh1 strain growth inhibition, active compounds read high
In short: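 A yeast strain with a defined genetic lesion serves as the test organism. Cultures receive compound or vehicle, and growth is measured.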

[14] = NCI Yeast Anticancer Drug Screen. Data for the sgs1 strain (AID 173);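 also: 0% = growth of vehicle-only control cultures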; conditions: S. cerevisiae sgs1 mutant, active compounds read high
In short: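 A genetically defined yeast mutant is incubated with the test compound, and its growth is compared to that of the same strain given vehicle.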

[15] = NCI Yeast Anticancer Drug Screen. Data for the mlh1 rad18 strain (AID 175); conditions: S. cerevisiae mlh1 rad18 strain growth inhibition, active compounds read high
In short: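 Steps: expose repair-defective yeast to compound; measure growth; express inhibition against vehicle-treated controls.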

[16] = NCI Yeast Anticancer Drug Screen. Data for the rad18 strain (AID 177); conditions: S. cerevisiae rad18 mutant growth inhibition, active compounds read high
In short: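 Measured value is growth inhibition of a yeast strain bearing a DNA repair alteration, referenced to vehicle-treated cells.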

[17] = at 5.0 µM (retest, dose inferred, filed as 0.5)
[18] = at 50.0 µM (retest, dose inferred, filed as 5.0)

Measured: growth inhibition

N#CN=Nc1cc(Cl)c(N=NC#N)cc1Cl
inactive: [1]; at 1.2 µM -27% | [1]; at 3.7 µM -19% | [1]; at 11.0 µM -18% | [1]; at 33.0 µM 2% | [1]; at 100.0 µM 68% | [2]; at 1.2 µM -6% | [2]; at 3.7 µM -5% | [2]; at 11.0 µM -6% | [2]; at 33.0 µM -3% | [2]; at 100.0 µM 47% | [3]; at 1.2 µM -4% | [3]; at 3.7 µM -3% | [3]; at 11.0 µM 6% | [3]; at 33.0 µM 31% | [4]; at 1.2 µM -10% | [4]; at 3.7 µM -6% | [4]; at 11.0 µM -6% | [4]; at 33.0 µM 28% | [5]; at 1.2 µM -15% | [5]; at 3.7 µM -8% | [5]; [17] -22% | [5]; at 11.0 µM -7% | [5]; at 33.0 µM 3% | [5]; [18] 64% | [5]; at 100.0 µM 55% | [6]; at 1.2 µM -14% | [6]; at 3.7 µM -17% | [6]; [17] 12% | [6]; at 11.0 µM -18% | [6]; at 33.0 µM -3% | [6]; at 50.0 µM 46% | [7]; at 1.2 µM 1% | [7]; at 3.7 µM 4% | [7]; at 11.0 µM 11% | [7]; at 33.0 µM 32% | [8]; [17] -5% | [8]; [18] -4% | [8]; at 50.0 µM 60.2% | [9]; at 1.2 µM -25% | [9]; at 3.7 µM -6% | [9]; at 11.0 µM -6% | [9]; at 33.0 µM -8% | [9]; at 100.0 µM 67% | [10]; [17] 33% | [10]; [18] 55% | [10]; at 50.0 µM 20.6% | [11]; at 1.2 µM -19% | [11]; at 3.7 µM 2% | [11]; [17] -1% | [11]; at 11.0 µM -7% | [11]; at 33.0 µM 25% | [11]; at 50.0 µM 43.8% | [12]; at 1.2 µM 2% | [12]; at 3.7 µM 1% | [12]; at 11.0 µM 0% | [12]; at 33.0 µM 3% | [12]; at 100.0 µM 30% | [13]; at 1.2 µM 22% | [13]; at 3.7 µM 10% | [13]; at 11.0 µM 12% | [13]; at 33.0 µM 29% | [14]; at 1.2 µM -25% | [14]; at 3.7 µM -15% | [14]; at 11.0 µM -13% | [14]; at 33.0 µM 13% | [15]; [17] -10% | [15]; at 50.0 µM 38.2% | [16]; at 1.2 µM -8% | [16]; at 3.7 µM -16% | [16]; at 11.0 µM -11% | [16]; at 33.0 µM 14%
active: [3]; at 100.0 µM 79% | [4]; at 100.0 µM 70% | [5]; at 50.0 µM 83.8% | [6]; [18] 87% | [6]; at 100.0 µM 78% | [7]; at 100.0 µM 85% | [11]; [18] 96% | [11]; at 100.0 µM 88% | [13]; at 100.0 µM 87% | [14]; at 100.0 µM 94% | [15]; [18] 98% | [16]; at 100.0 µM 82%

COP(=O)(OC)/C(=C\C1=CN(C(c2ccccc2)(c2ccccc2)c2ccccc2)CN1)NC=O
active: [1]; at 100.0 µM 96% | [2]; at 100.0 µM 96% | [3]; at 11.0 µM 73% | [3]; at 33.0 µM 96% | [3]; at 100.0 µM 97% | [4]; at 100.0 µM 96% | [5]; at 33.0 µM 73% | [5]; at 50.0 µM 98% | [5]; at 100.0 µM 96% | [6]; at 50.0 µM 98.3% | [6]; at 100.0 µM 97% | [7]; at 100.0 µM 96% | [8]; at 50.0 µM 98.3% | [9]; at 100.0 µM 95% | [10]; at 50.0 µM 95.2% | [11]; at 50.0 µM 96.2% | [11]; at 100.0 µM 94% | [12]; at 100.0 µM 96% | [13]; at 33.0 µM 71% | [13]; at 100.0 µM 96% | [14]; at 33.0 µM 79% | [14]; at 100.0 µM 97% | [15]; at 50.0 µM 97% | [16]; at 100.0 µM 95%
inactive: [1]; at 1.2 µM -12% | [1]; at 3.7 µM -15% | [1]; at 11.0 µM -11% | [1]; at 33.0 µM 59% | [2]; at 1.2 µM 12% | [2]; at 3.7 µM 3% | [2]; at 11.0 µM 5% | [2]; at 33.0 µM 54% | [3]; at 1.2 µM 2% | [3]; at 3.7 µM 10% | [4]; at 1.2 µM 6% | [4]; at 3.7 µM -3% | [4]; at 11.0 µM 11% | [4]; at 33.0 µM 67% | [5]; at 1.2 µM -14% | [5]; at 3.7 µM -32% | [5]; [17] 2% | [5]; at 11.0 µM -17% | [5]; [18] -15% | [6]; at 1.2 µM 34% | [6]; at 3.7 µM 13% | [6]; [17] -10% | [6]; at 11.0 µM 30% | [6]; at 33.0 µM 68% | [6]; [18] -4% | [7]; at 1.2 µM 4% | [7]; at 3.7 µM -1% | [7]; at 11.0 µM -5% | [7]; at 33.0 µM 65% | [8]; [17] -9% | [8]; [18] 0% | [9]; at 1.2 µM 3% | [9]; at 3.7 µM 8% | [9]; at 11.0 µM -8% | [9]; at 33.0 µM 25% | [10]; [17] 3% | [10]; [18] 7% | [11]; at 1.2 µM -27% | [11]; at 3.7 µM -41% | [11]; [17] -7% | [11]; at 11.0 µM -41% | [11]; at 33.0 µM 33% | [11]; [18] 2% | [12]; at 1.2 µM -10% | [12]; at 3.7 µM -13% | [12]; at 11.0 µM -6% | [12]; at 33.0 µM 34% | [13]; at 1.2 µM 1% | [13]; at 3.7 µM -13% | [13]; at 11.0 µM -8% | [14]; at 1.2 µM 13% | [14]; at 3.7 µM 20% | [14]; at 11.0 µM 12% | [15]; [17] -22% | [15]; [18] -8% | [16]; at 1.2 µM -7% | [16]; at 3.7 µM -18% | [16]; at 11.0 µM -13% | [16]; at 33.0 µM 40%
